61 sequences from the supplement of paper PMC11417369 can be followed below.

Over roughly 25,000 sequences, “ln(normalized median fluorescence intensity)” has its median near 6.7; the highest 2% begin near 10. The sample as a whole holds a higher share of the highest values than the screen did.

For this experiment, the system named is PfHDP1 homeodomain (GST-tagged). Nature of the experiment: gcPBM binding intensity (ln(normalized median fluorescence intensity)); higher = stronger DNA binding. In a few lines: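 After 1 h on an Agilent 4 × 180k array of primer-extended double-stranded 36-bp intergenic genomic probes and negative controls, bound GST-tagged P. falciparum DNA-binding domains were detected with Alexa488 anti-GST antibody and scanned at 488 nm. The domains had been expressed in E. coli, and binding took place in 1× PBS with 1% milk, 0.2 mg/ml BSA, 0.5% salmon testes DNA and 0.03% Triton X-100. Binding intensity is the highest Masliner-normalised natural-log median intensity across replicate spots of either probe orientation.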
Turning to “TATATTGCAAAAAGTACACACATAAATAAATACATA [CACACA_site6589]”, the “gcPBM binding intensity (ln)” value was 9.04.
The same measure for “ATCATATTTATGTTGGTGCATTATGCATGGATTTTA [GTGCAC_site9795]”: 10.8; for “GGGTTTTTAAAATGTAGTACATATGTAAACATCAAA [XGTACX_site1262]”: 6.7; for “TTTGTTTTATCTTATATGCACACGATAAAAAAAAAA [CACACA_site2673]”: 9.69.
The same measure for “TAAATTAATACCTATGCACACATTTTTTTTTTTAAA [CACACA_site1238]”: 8.59; for “TTTTTATATTTCAACATATCACAATTTTATATATCT [CACACA_negctrl_site178]”: 6.43; for “AATTATGGGGAAAAGACACACATATATATATATATA [CACACA_site2589]”: 9.35.
The same measure for “AATATTATTTATATTTGTACACAGTAATATAAAATA [XGTACX_site4884]”: 6.25; for “ATATATATTTAAAAAAGTACAGAAGAAAATAACCCA [XGTACX_site642]”: 7.19; for “TGTATAATATTTGGTGCACACAAATTAACAACTGTT [CACACA_site9245]”: 10.6.
“TCGTATATGGATTTTGCACACAATTATAATTTAAAT [CACACA_site868]”: the “gcPBM binding intensity (ln)” value was 10.8.
As for “AAAAATATAATATAATGTACACAAAAAAAAAAATTC [XGTACX_site3657]”, the “gcPBM binding intensity (ln)” value came out at 6.63.
To “ATGACTCTCAAGTTTGCACACATTTATATTTTTTAA [CACACA_site2605]” belongs 10.5; to “TATATATATAATATTGCACACAAAATTAAAAGTAAA [CACACA_site7889]”, 9.61.
As to “AATATTTTAAATATTGCATGCAATGAAAAATGTAAA [TGCATGCA_site139]”, the “gcPBM binding intensity (ln)” value worked out at 7.73.
To “TATAATAAATCATATGCATGTTGAAAAAAAAAAAAA [TGCATGCA_site923]” belongs 6.46; to “TTTTTTTATATAGACACAAAAGAAAATTACATATAC [CACACA_negctrl_site235]”, 6.49; to GTTTACATCATTCTGGTGCAAAAAAAAAAAAAAATA, 10.5.
In the case of “ATATACATATCATGTAGTACAATTTTTTTACTTTTT [XGTACX_site7988]”, the “gcPBM binding intensity (ln)” value worked out at 6.14.
“GTTCTTTCAAATTATACACACCAAAAAAAAAAAAAA [CACACA_site5660]”: the “gcPBM binding intensity (ln)” value worked out at 6.62.
To “TATTTACATTTATGTGCACACATTCCATTTGAAAGT [CACACA_site1954]” belongs 11.
The same measure for “TTTATGTGTATGTTTACACACATAAAAAAATATATG [CACACA_site3039]”: 6.54.
The same measure for “GTAGTGGTTGAATATACACACATATATATATATATA [CACACA_site2651]”: 9.39; for “AATATATAGAAACACACACACAAAAAAAAAAAAAAA [CACACA_site1326]”: 6.47.
Regarding “AGTATATATTATATATATATATATATATTATATATG [TGCATGCA_negctrl_site99]”, the “gcPBM binding intensity (ln)” value came out at 6.59.
The same measure for “CTATTTTATATGTGCACACATATACTCAGACAAATA [CACACA_site4761]”: 10.6; for ATAACAAAAATCCTTGTGCACTATTTTAATAGAGTC: 10.5.
To “ATATTATATATATGTGCACACAAAAGATATATATAT [CACACA_site2125]” belongs 10.5.
To “ATATATATATATATGTGTACACAAAAAATATTATAT [XGTACX_site5741]” belongs 9.26.
As to “CATATAAAAATATATGCACACAAATAAAAAATTATA [CACACA_site9210]”, the “gcPBM binding intensity (ln)” value was 10.
“AAAATCATTCCAAAGACATGCATTTTGCAAATAAAA [TGCATGCA_site461]”: the “gcPBM binding intensity (ln)” value amounted to 9.22.
For the sequence “TTATAAAAATAATATCGTACAAATGACATAGATGAA [XGTACX_site2570]”, the “gcPBM binding intensity (ln)” value was found to be 6.6.
Take “TATATTAAACTTTGCACACATAATTTAACTACAAAG [CACACA_site3441]”: the “gcPBM binding intensity (ln)” value turned out to be 10.5.
The same measure for “ACTAAACTTTTATGTACACACATATAACATTAATTT [CACACA_site5276]”: 6.98; for “TTATATTAAAAAAGATGTACGTTTAGGAAAAATATA [XGTACX_site7456]”: 6.53; for “ATTCTATTATCCTTTGCACACAAAATAAATGAAAAA [CACACA_site3030]”: 9.63.
To “TATAAAAATATATATATATATATATATATATATATA [TGCATGCA_negctrl_site541]” belongs 9.32; to “GGTATTTTCACATATAGTACACAAAAATAAAATAAA [XGTACX_site2139]”, 6.68; to ATAATTTCATAATACGTGCACATAATATATAAAAAA, 10.9.
The same measure for “TAATATACTTAATACACACACGAATATTTATAAATA [CACACA_site6675]”: 6.97; for “ATCCCCATAAAAAATACACACAAATATTTATACATA [CACACA_site1001]”: 6.79; for “TTAACTTTTTTATATGCACACATAAACAAGGATATA [CACACA_site8932]”: 10.1.
With “AACGGGTAATGCACAAAAAAAAAAAAATAAAATAAA [TGCATGCA_negctrl_site474]”, the “gcPBM binding intensity (ln)” value turned out to be 10.9.
Take “TATATATATTTTTATGCACACACAAAGAAAATTTTC [CACACA_site8931]”: the “gcPBM binding intensity (ln)” value is 10.1.
To “GGAACTTATTTTTATACACACATATGTGCATATTAT [CACACA_site629]” belongs 10.8.
The same measure for “TTTGTGTTGTATTTTTGTACATAAAATAAACTTAAA [XGTACX_site4637]”: 6.65.
To “TTTAGTTTTTATATAGCACACATATTGTGATTATGT [CACACA_site8316]” belongs 6.82.
Take “CCACAAGTATATAGTAGTACAATTTTTTTCTCTTTA [XGTACX_site4403]”: the “gcPBM binding intensity (ln)” value was found to be 6.12.
The same measure for “TTTTCTATGCTAAACACACTCATTGTTACAAGTTTT [CACACA_site5531]”: 6.78; for “TTTTTATATATATGTATAAATATTTTTTCTATTTAT [XGTACX_negctrl_site606]”: 6.46; for “TTATGGTGCAACATTATGCACACCGTTAAATAACTA [CACACA_site3846]”: 11.4.
Take “AGAGTACAAGTAAATACACACATATAGATGAAAATA [CACACA_site6635]”: the “gcPBM binding intensity (ln)” value was determined as 6.88.
To “TTACATATATTGGGGTGTACATATATTTTCCTTCAC [XGTACX_site6224]” belongs 7.35; to “ATATATATATATGTACACATATATGTGTTTGTTTTT [GTGCAC_negctrl_site5]”, 8.99; to “TTTTGTTTAGTGTATTGTACAATATATCTTTATTTT [XGTACX_site5163]”, 6.52.
To “AATTTTTTATATGTCACACATTTGTTATTATTATTA [CACACA_site4197]” belongs 6.51.
Consider “AAAGAATACAAAATTGCACACATATTGTGAAAATGT [CACACA_site9327]”, for which the “gcPBM binding intensity (ln)” value is 9.59.
The same measure for “ATATAAATATAGTGTGCACACACATAATATATATAT [CACACA_site8713]”: 10.7.
As to TATTAATATATAGTAGTGCAATAAAGATATACTGAA, the “gcPBM binding intensity (ln)” value is 9.67.
With “ATTTTTTTTTTTTTATGTACATATAGGTGCAAATCA [XGTACX_site6748]”, the “gcPBM binding intensity (ln)” value amounted to 11.1.
Consider “GTACACCTATAATATACACACAACAAATATGCACAT [CACACA_site6603]”, for which the “gcPBM binding intensity (ln)” value turned out to be 10.2.
